Compounds with a hit are over-represented: about 2.4% of the library has one in this group of screens.
D2 ag-1: human D2 receptor agonism in beta-arrestin assay; P14416; DiscoveRx PathHunter D2 beta-arrestin, luminescence, 90 min; 100% = 57 uM dopamine signal; activation, % (no concentration beside the values); 360,000 tested, 0.084% active; in the data active means activation above about 40%; inconclusive means between about 15% and that limit
Target sequence (P14416 whole entry, looked up): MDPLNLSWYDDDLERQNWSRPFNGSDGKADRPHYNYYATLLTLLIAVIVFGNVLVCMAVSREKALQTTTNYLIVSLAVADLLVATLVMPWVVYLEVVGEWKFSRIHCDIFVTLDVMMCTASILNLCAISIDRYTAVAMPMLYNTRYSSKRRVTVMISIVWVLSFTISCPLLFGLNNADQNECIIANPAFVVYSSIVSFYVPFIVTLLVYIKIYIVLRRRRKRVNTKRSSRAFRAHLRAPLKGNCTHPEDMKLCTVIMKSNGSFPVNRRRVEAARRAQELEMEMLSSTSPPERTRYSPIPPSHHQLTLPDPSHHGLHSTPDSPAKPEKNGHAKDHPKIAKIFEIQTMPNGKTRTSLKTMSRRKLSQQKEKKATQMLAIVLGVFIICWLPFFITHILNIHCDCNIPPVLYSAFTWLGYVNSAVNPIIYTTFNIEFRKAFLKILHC
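Agonist mode: compounds alone added to overnight-plated D2 PathHunter cells for 90 min at 37 C, with 57 uM final dopamine (EC100) defining full response. Beta-arrestin recruitment detected by chemiluminescent reagent, read after 1 h at ambient temperature.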
D2 PAM-1: positively modulates the human D2 dopamine receptor allosterically; 340,000 tested, 0.34% active; HEK293 T-REx D2, calcium flux, EC20 dopamine potentiation; potentiation, % at 10 µM;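 active means potentiation over 3 SD above the plate norm, cut at about 30% in these data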
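Tetracycline-induced HEK293 T-REx cells force-coupled to calcium signalling expressed D2; compounds were pin-added after a 10 s baseline, read kinetically 180 s, then an EC20 dopamine challenge followed with a further 180 s calcium read.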
D2 ag-2: activates the human D2 dopamine receptor. P14416. HEK293 T-REx D2 cells, calcium flux agonist mode. activation, % at 2 µM. 340,000 tested, 0.53% active;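 active means activation over 3 SD above normal in the single-dose calcium agonist read, cut at about 30% in these data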
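Calcium-flux readout, 1 cycle/sec over 180 s following compound pin transfer, in inducible HEK293 Trex D2 cells (force-coupled); dopamine controls included. Positive calcium responses during this window marked compounds as potential agonists.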
D2 PAM-2: human D2 receptor positive allosteric modulation; DiscoveRx D2 beta-arrestin cells, luminescence, 90 min; 100% = 57 uM dopamine signal; P14416; potentiation, % (no concentration beside the values); 360,000 tested, 0.23% active; in the data active means potentiation above about 50%; inconclusive means mostly about 30% to 49%
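PathHunter D2 cells, attached overnight at 37 deg C, received compound in DMSO plus dopamine at EC20 (50 nM final) for 90 min at 37 deg C. Beta-arrestin recruitment was read as luminescence after 1 h with detection reagent at ambient temperature.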
D2 antag: D2 dopamine receptor (human) antagonism | HEK293 TREx D2 cells, calcium flux, dopamine EC80 | inhibition, % at 10 µM | 340,000 tested, 2% active | AID 485344; in the data active means inhibition above about 30%; inactive means below that, where a call was filed
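Cells plated overnight at 30 C with tetracycline; no-wash calcium dye, 30–90 min RT; 10 s baseline; compound pinned; 180 s read; EC80 dopamine added; another 180 s read.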
D3 ag: confirmation of human D3 dopamine receptor agonists, beta-arrestin; shares compounds with D2 ag-2; DiscoveRx D3 beta-arrestin cells, luminescence, 90 min; Potency, µM (series often up to 76.9 µM), most hits filed as activators; 2,300 tested, 4% active; AID 720506; further: nearly all actives have a fitted effect of over 70% in size
D2 ag-3: activates human D2 dopamine receptor in D3 counterscreen; shares compounds with D2 ag-2; Potency, µM (series often up to 76.9 µM), usual class: activators; AID 720507; 2,300 tested, 5.9% active; DiscoveRx PathHunter D2 beta-arrestin, luminescence, 90 min; response scale: percent relative to full dopamine signal; further: nearly all actives have a fitted effect of over 70% in size
Of the large screens only hits and unclear results are named; the others gave an inactive call (follow-up assays come after a bar, where shown). Unless noted, the call rests on the fitted dose curve; in most records, active means well fitted activation curve with a large enough effect; inconclusive means small, poorly fitted or top-dose-only effect; inactive means flat fitted curve, though single readings scatter.

Cc1ccccc1NC(=O)C[n+]1cc(-c2ccccc2)n2c1CCC2	none (no result: D2 PAM-1, D2 ag-2, D2 antag) | D3 ag inactive | D2 ag-3 inactive
O=C(NCC(c1ccco1)N1CCN(c2ccccc2F)CC1)C1CCCCC1 (stereo not drawn)	D2 ag-1 inconclusive, D2 ag-2 76.8, D2 antag 59.2 | D3 ag inconclusive | D2 ag-3 inconclusive
CCC(=O)NCCSc1c[nH]c2ccccc12	none
COc1cc(/C=N/NC(=O)c2ccc(CN3c4cccc5cccc(c45)S3(=O)=O)cc2)cc(OC)c1O	none
c1ccc(SCCN2CCN(c3ccccc3)CC2)cc1	D2 antag 60 | D3 ag inactive | D2 ag-3 inactive
Fc1ccccc1N1CCN(CCCNc2ccc3nncn3n2)CC1	D2 ag-1 43.3, D2 ag-2 95.3, D2 antag 90.0 | D3 ag inconclusive | D2 ag-3 inconclusive
C/C(CCc1ccc2c(c1)OCO2)=N\N=C1\NC(=O)CC(C(=O)Nc2ccccc2F)S1 (stereo not drawn)	D2 antag 40.4
Cc1ccc(-c2cc(C(=O)N3CCN(S(=O)(=O)c4ccc(Br)cc4)CC3)[nH]n2)cc1C	none (no result: D2 ag-1, D2 PAM-2, D2 antag)
CCc1nn(-c2ccccc2)c2nc(-c3cccc(OC)c3)c3cc(OC)c(OC)cc3c12	none (no result: D2 ag-1, D2 PAM-2, D2 antag)
O=C(c1ccccc1)C1CN(Cc2ccccc2)CCC1(O)c1ccccc1 (stereo not drawn)	D2 ag-2 64.8, D2 antag 45.3 | D3 ag inactive | D2 ag-3 inactive
CC1CCCC(NC(=O)COC(=O)c2ccc3ncsc3c2)C1C (stereo not drawn)	none (no result: D2 PAM-1, D2 ag-2, D2 antag) | D3 ag inactive | D2 ag-3 inactive
O=C1CCC(C(=O)N2CCN(c3ccccc3)CC2)CN1CC1CCCCC1 (stereo not drawn)	D2 ag-2 62 | D3 ag inactive | D2 ag-3 inconclusive
CCOC(=O)Nc1ccc(S(=O)(=O)Nc2nccc(C)n2)cc1	D2 ag-2 50 | D3 ag inactive | D2 ag-3 inactive
CCN(CC)CCCN=C1N[C@@H](c2ccccc2)C(C(=O)OC)=C(C)N1CC	D2 ag-2 77 | D3 ag inactive | D2 ag-3 inactive
COc1cc(/C=C2/SC(=S)NC2=O)ccc1OS(=O)(=O)c1ccc(C)cc1	none
Cn1c(=O)cc(SCC(=O)NCCCN2CCN(c3ccccc3F)CC2)c2ccccc21	D2 ag-1 inconclusive, D2 ag-2 75, D2 antag 92 | D3 ag inactive | D2 ag-3 inconclusive
COCc1cc(C)nc(OCC(=O)N/N=C/c2ccc(O)cc2)c1C#N	D2 ag-2 50 | D3 ag inactive | D2 ag-3 inactive
NC(=O)C1CC(=O)N(c2ccc(OCc3ccc(Cl)c(Cl)c3)cc2)C1 (stereo not drawn)	none (no result: D2 PAM-1, D2 ag-2, D2 antag)
CC1CCCN(C(=O)Cn2ncc3c([nH]c4ccccc43)c2=O)C1 (stereo not drawn)	none (no result: D2 ag-1, D2 PAM-2, D2 antag)
COC(=O)C1=CCCCC(O)=C1C(=O)OC	none (no result: D2 PAM-1, D2 ag-2, D2 antag)
CC(=O)N1CCN(Cc2nc3cc([N+](=O)[O-])ccc3n2C)CC1	none (no result: D2 PAM-1, D2 ag-2, D2 antag)
Cc1cc(OCc2cc(C(=O)N3CCC(Oc4cccnc4)CC3)no2)cc(C)c1Cl	D2 ag-2 51 | D3 ag inactive | D2 ag-3 inconclusive
CC(CCC(=O)O)C1CCC2C3CCC4C[C@H](O)CCC4(C)C3CC(=O)C12C (stereo partly drawn)	D2 ag-2 52 | D3 ag inactive | D2 ag-3 inactive
Cc1cc(NC(=O)COc2coc(CN3CCN(c4ccccc4)CC3)cc2=O)no1	none (no result: D2 PAM-1, D2 ag-2, D2 antag) | D3 ag inactive | D2 ag-3 inactive
CCOC(=O)CNC(=O)Cn1cnc2sc(C)c(S(=O)(=O)N3CCOCC3)c2c1=O	none
COc1cccc(N2CCN(C(=O)C3CCN(S(=O)(=O)c4c(C)noc4C)CC3)CC2)c1	none (no result: D2 ag-1, D2 PAM-2, D2 antag)
Cn1c(C(=O)NCCCN2CCN(c3ccccc3F)CC2)cc2c(=O)n(C)c3ccccc3c21	D2 ag-1 inconclusive, D2 ag-2 73, D2 antag 98 | D3 ag inactive | D2 ag-3 inconclusive
COc1ccccc1-n1ncc2c(=O)[nH]c(SCC(=O)Nc3ccc(Cl)cc3)nc21	none (no result: D2 ag-1, D2 PAM-2, D2 antag)
Cc1ccc(S(=O)(=O)NCC2CCC(C(=O)NCCc3ccc(Cl)cc3)CC2)cc1 (stereo not drawn)	none (no result: D2 ag-1, D2 PAM-2, D2 antag)
COc1ccccc1N1CCN(C2CCN(S(=O)(=O)c3ccc(NC(C)=O)cc3)CC2)CC1	D2 ag-1 inconclusive, D2 ag-2 49, D2 antag 32 | D3 ag inactive | D2 ag-3 inactive
Fc1ccc(CN2CCC(Cc3ccccc3)CC2)cc1F	none
OC(CSc1ccc(F)cc1)CN1CCN(c2ccccc2)CC1 (stereo not drawn)	D2 ag-1 inconclusive, D2 ag-2 80, D2 antag 76 | D3 ag inactive | D2 ag-3 inactive
CN(C)c1ncc(CN2CCC(CO)(CCCc3ccccc3)CC2)s1	D2 ag-2 68, D2 antag 62 | D3 ag inactive | D2 ag-3 inconclusive
COC(=O)c1sccc1S(=O)(=O)N1CCN(c2ccccc2)CC1	none (no result: D2 ag-1, D2 PAM-1, D2 PAM-2, D2 antag)
Cc1cc(C)nc(N2CCC(C(=O)NCc3cccs3)CC2)n1	D2 ag-2 31 | D3 ag inactive | D2 ag-3 inactive
COc1ccc(Br)cc1CNC(=O)c1cc2ccccn2n1	none (no result: D2 ag-1, D2 PAM-2, D2 antag)
COc1cc(OC)c(OC)cc1CN1CCCC(C(=O)c2sccc2C)C1 (stereo not drawn)	none
COc1ccc(C)cc1NC(=O)CSc1ncc2c(n1)-c1ccc(Cl)cc1N(Cc1ccccc1)S2(=O)=O	none (no result: D2 ag-1, D2 PAM-2, D2 antag)
COc1ccc(C)cc1NC(=O)c1ccc(CN2CCc3ccccc3C2)cc1	none
Cc1ccc(-c2nc(CS(=O)(=O)CC(=O)NCc3cccc(F)c3)c(C)o2)cc1	none (no result: D2 ag-2)
Cc1cc(NC(=O)c2ccccc2F)on1	D2 ag-2 68 | D3 ag inactive | D2 ag-3 inactive
CCCN1CCC2(CC1)C(C#N)=C(N)Oc1c2sc2nc(C)cc(C)c12	D2 ag-2 78, D2 antag 96 | D3 ag inactive | D2 ag-3 inactive
Cc1c(Cl)cccc1NC(=O)CSC(C)c1nc2ccccc2c(=O)[nH]1 (stereo not drawn)	none | D3 ag inactive | D2 ag-3 inactive
O=S(=O)(Cc1nnnn1-c1ccccc1)c1ccc(F)cc1	none
O=C(CCNS(=O)(=O)c1ccc(Br)cc1)NCc1cccs1	none
COc1cc(C(=S)N2CCOCC2)ccc1OC(=O)c1ccc([N+](=O)[O-])cc1[N+](=O)[O-]	D2 ag-1 59.2, D2 PAM-2 60.7
COc1cc(CN2CCN(c3ccccc3F)CC2)cc(OC)c1O	D2 ag-1 inconclusive, D2 ag-2 60.3, D2 antag 69.8 | D3 ag inconclusive | D2 ag-3 inconclusive
Cc1cccc2sc(NC(=O)CSCc3ccccc3)nc12	D2 ag-2 43.8 | D3 ag inactive | D2 ag-3 inactive
CCOC(=O)c1c(NC(=O)C(C)Sc2cccc[n+]2[O-])sc2c1CCN(Cc1ccccc1)C2 (stereo not drawn)	D2 ag-2 42 | D3 ag inactive | D2 ag-3 inactive
COc1ccc(Cn2c(=O)c3oc4ccccc4c3n(Cc3cccc(C)c3)c2=O)cc1	none (no result: D2 ag-1, D2 PAM-2, D2 antag)
COc1ccccc1CN(C)C(=O)CN1CCN(C(=O)c2cccs2)CC1	D2 ag-2 72.0 | D3 ag inactive | D2 ag-3 inconclusive
O=c1c(N2CCN(c3ccccc3)CC2)csc2ccc(Cl)cc12	none (no result: D2 ag-1, D2 ag-2, D2 PAM-2, D2 antag)
COCOCCn1cc(CN2CCS(=O)(=O)N(Cc3ccc(-c4ccc(F)nc4)cc3)C(C)C2=O)nn1 (stereo not drawn)	none (no result: D2 PAM-1, D2 ag-2, D2 PAM-2, D2 antag)
COCCN(CC(=O)Nc1cccc(C)c1C)C(=O)c1ccc2ccccc2n1	none

Screens from PubChem BioAssay.
